Screening data: PubChem, Sanford-Burnham Center for Chemical Genomics
Rows were chosen to be rich in hits. Some 4.1% of all compounds tested hit in one or more screens of this group.
NALP1 yeast inh: NALP1 inflammasome inhibitors in reconstituted yeast, colorimetric, S. cerevisiae, triplicate retest; S. cerevisiae NALP1/ASC/caspase-1 growth, X-gal OD620, 72 h; inhibition, % at 10 µM; 0.61% of 280,000 active; in the data active = inhibition mostly above about 24%, no sharp cut-off; inactive = mostly below about 32%
NLRP3 yeast inh: NALP3 inflammasome inhibitors in reconstituted yeast, primary screen, luminescence, uHTS; Yeast reconstituted NLRP3/ASC/caspase-1, beta-gal luminescence, 24 h; inhibition, % at 10 µM; 0.39% of 330,000 active;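 active = inhibition of 50% or more; inactive = inhibition below 50%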;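 also: plate controls were induced DMSO wells for no effect and uninduced yeast grown without galactose for full effect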
tim23-1 inh: growth inhibitors of tim23-1 mutant yeast, primary screen, luminescence, uHTS | S. cerevisiae tim23-1 growth, BacTiter-Glo luminescence, 24 h | inhibition, % at 20 µM | 1.3% of 330,000 active;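 active = growth inhibition of the mutant yeast at or above 50%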;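 also: temperature-sensitive mutant grown at 25 °C; plate controls were DMSO-treated mutant yeast for no effect and medium wells lacking yeast for full effect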
tim10-1 inh: growth inhibitors of tim10-1 mutant yeast, primary screen, luminescence, uHTS. inhibition, % at 20 µM. 2.2% of 330,000 active. S. cerevisiae tim10-1 ts strain growth, BacTiter-Glo, 24 h;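 active = inhibition of at least 40%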;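 also: mutant grown at 25 °C; 0% = DMSO wells with yeast and 100% = wells holding no yeast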
TIM10 inh: growth inhibitors of isogenic TIM10 control yeast, primary screen, counter-screen for tim10-1 yeast inhibitor project, luminescence, uHTS; S. cerevisiae TIM10 strain growth, BacTiter-Glo luminescence, 24 h; inhibition, % at 10 µM; 1.4% of 330,000 active;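 active = inhibition of 40% or more at the single tested concentration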;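 also: wild-type TIM10 isogenic control strain grown at permissive 25 °C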
tim10-1 confirm: growth inhibitors of tim10-1 mutant yeast, confirmation, single concentration, luminescence, S. cerevisiae; shares compounds with tim10-1 inh; S. cerevisiae tim10-1 ts strain growth, BacTiter-Glo, 24 h; inhibition, % at 20 µM; 56% of 7,400 active;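 active = inhibition of yeast growth at or above a set limit in either of two repeat tests at 20 µM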;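 also: tim10-1 mutant grown at permissive 25 °C to find synthetic lethal compounds; 0% = DMSO yeast wells and 100% = medium wells without yeast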
tim10 confirm: growth inhibitors of wild-type TIM10 yeast, confirmation, counter-screen for tim10-1 synthetic lethality project, single concentration, luminescence, S. cerevisiae; inhibition, % at 10 µM; 63% of 4,600 active; S. cerevisiae tim10 strain growth, BacTiter-Glo luminescence, 24 h; AID 463215, 2010; shares compounds with TIM10 inh;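 active = inhibition of yeast growth at or above a set limit in either of two replicates at 10 µM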;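 also: this counterscreen used the strain with wild-type TIM10; 0% = yeast with DMSO and 100% = medium wells lacking yeast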
tim23-1 conf: tim23-1 mutant yeast growth inhibitors, confirmation, luminescence, single concentration; shares compounds with tim23-1 inh; S. cerevisiae tim23-1 growth, BacTiter-Glo luminescence, 24 h; inhibition, % at 20 µM; 83% of 4,400 active;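 active = inhibition above about 39% in either of two replicate wells at 20 µM, limit read from the data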;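 also: temperature-sensitive tim23-1 mutant grown at 25 °C; 0% = DMSO wells with yeast and 100% = medium wells without yeast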
Numbers without * were called inactive; x = not tested or not shown.

SMILES	NALP1 yeast inh	NLRP3 yeast inh	tim23-1 inh	tim10-1 inh	TIM10 inh	tim10-1 confirm	tim10 confirm	tim23-1 conf
CC(C)c1nc(SCC(=O)N2CCCC2)c2c(=O)n(C)c(=O)n(C)c2n1	x	13	15	-1	-3	x	x	x
COc1ccc(-n2nc(C#N)c(Cl)cc2=O)cc1	4	-41	61*	47*	31	30	x	48*
CCN(CC)CCNC(=O)c1cc2cc3ccc(OC)cc3nc2o1	18	6	-5	0	23	x	x	x
N/C(=N\OC(=O)C12CC3CC(CC(C3)C1)C2)c1ccccn1	24	13	51*	62*	41*	44*	-16	49*
CC1=NOC(=O)/C1=C/c1ccc(-c2ccc(Cl)cc2)o1	4	15	65*	44*	65*	8	69*	-90
C=CCc1cccc(/C=N/NC(=O)c2ccccc2Br)c1O	10	-3	62*	44*	64*	19	58*	61*
N/C(=N\OC(=O)CCC1CCCC1)c1cccnc1	17	2	23	38	9	x	x	x
O=C(OCn1ncc(Br)c(Br)c1=O)c1ccccc1Cl	7	-27	73*	58*	77*	50*	-9	23
CCC(C)(C)c1ccc(OCCCC[n+]2ccc(C)cc2)c(C(C)(C)CC)c1	6	-32	60*	42*	-38	17	x	39*
O=C(/C=C/c1ccc(F)cc1)c1cc(Br)ccc1O	-4	-22	50*	45*	53*	71*	70*	22
COC(=O)C1=C(C)NC(=S)NC1c1ccc(-c2cccc(Cl)c2)o1 (stereo unspecified)	1	12	52*	50*	53*	39*	1	49*
COc1ccc(CN2CCC(C(=O)Nc3ccc(Oc4cccnc4)cc3)CC2)c(C)c1C	28	17	13	25	-3	x	x	x
CCCCCC(=O)Nc1cc(S(=O)(=O)N2CCOCC2)ccc1Oc1ccc(OCC)cc1	x	11	17	12	7	x	x	x
Cc1cccc(C(=O)NCC(=O)OCc2nc(N)nc(Nc3ccccc3C)n2)c1	x	7	-8	1	10	x	x	x
Cc1cccc(Nc2nc(-c3ccc(O)cc3O)cs2)n1	12	23	87*	43*	33	38*	x	72*
O=C(C1CCCO1)N1N=C(c2ccc(Br)cc2)CC1c1ccco1 (stereo unspecified)	31	22	39	37	27	x	x	x
COC(=O)c1c(NC(=O)c2ccc([N+](=O)[O-])o2)sc2c1CCN(C(C)C)C2	6	16	91*	91*	94*	91*	98*	92*
CC(=O)c1ccc(NC(=S)N2CCN(c3cccc(Cl)c3)CC2)cc1	-5	22	-22	-24	-31	x	x	x
CCN(CC)S(=O)(=O)c1ccc(N2CCN(C)CC2)c(NC(=O)Nc2ccc(C)cc2)c1	34	7	19	12	10	x	x	x
Cc1ccc(S(=O)(=O)N2C/C=C\CN(S(=O)(=O)c3ccccc3Br)CC2)cc1	x	x	49	25	9	x	x	x
Cc1cc(Nc2ccccc2)n(-c2cccc(Cl)c2)n1	-4	-17	33	38	20	x	x	x
CC(C)(C)N(Cc1ccccc1)C(=O)COC(=O)c1ccc([N+](=O)[O-])o1	x	24	53*	45*	27	31	x	46*
CC(C)(C)c1ccc(CN2N=Nc3ccccc3S2(=O)=O)cc1	12	11	63*	72*	60*	64*	-1	28
Cc1ccc(NC(=S)N(Cc2ccc(Br)cc2)Cc2ccc(C(=O)O)cc2)cc1C	-2	21	23	12	14	x	x	x
CN(C1=C(NC(=O)c2ccc(Cl)cc2)C(=O)c2ccccc2C1=O)c1ccccc1	34	15	68*	65*	66*	61*	-10	72*
SMILES	NALP1 yeast inh	NLRP3 yeast inh	tim23-1 inh	tim10-1 inh	TIM10 inh	tim10-1 confirm	tim10 confirm	tim23-1 conf
COC(=O)C1CCN(S(=O)(=O)CCNC(=O)c2ccc(F)cc2)CC1	x	6	12	-4	-1	x	x	x
COc1ccccc1OCCN1CSC(=S)N(C)C1	108*	38	72*	42*	53*	31*	-18	60*
CC(=O)Nc1ccc(C(=O)OCc2ccc(Cl)cc2)cc1	18	32	28	49*	50*	48*	35*	x
Cc1cccc(NC(=O)CNC(=O)COC(=O)C2CC2C)c1C (stereo unspecified)	x	8	6	15	4	x	x	x
NNC(=O)c1nc(-c2ccccc2)cc(-c2ccccc2)n1	1	16	63*	42*	20	10	x	67*
COc1ccc(-c2cc(C(=O)N3CCN(c4ccccc4F)CC3)c3ccccc3n2)c(OC)c1	-2	21	57*	54*	39	58*	x	58*
CCOC(=O)/C=C/C(=O)Nc1ccc(Oc2ccccc2)cc1	5	-4	55*	50*	33	49*	x	66*
Cc1cccc(N2CCN(C(=O)c3ccc4nc(N5CCCCC5)sc4c3)CC2)c1C	x	7	32	3	15	x	x	x
Cc1[nH]nc2c1-c1nc3ccccc3nc1C(C)(C)C2	-4	-3	38	44*	44*	35*	25	x
Cc1cccc(/C(N)=N/OC(=O)c2ccco2)c1	13	3	59*	42*	26	32*	x	43*
CC1C/C(=C/c2ccccn2)C(=O)/C(=C/c2ccccn2)C1 (stereo unspecified)	1	28	65*	67*	67*	66*	71*	82*
Nc1nc(Nc2cccc(F)c2)nc2ccccc12	14	15	29	35	40	x	30	x
O=C(NC(=S)Nc1ccc(N2CCCCC2)cc1)c1cccs1	33	31	51*	44*	55*	14	27	50*
Cc1c(Br)c([N+](=O)[O-])nn1C(C)C(=O)Nc1ccc2c(c1)OCO2 (stereo unspecified)	7	7	22	20	16	x	x	x
CCC1NC(=O)c2ccccc2N1c1cccc(Cl)c1 (stereo unspecified)	x	15	28	3	-14	x	x	x
O=C(COC(=O)c1ccc([N+](=O)[O-])o1)Nc1cccc(S(=O)(=O)N2CCCCC2)c1	-12	6	-13	14	16	x	x	x
Clc1ccc(Cc2nnc(-c3ccccc3Br)o2)cc1	42	34	4	13	-9	x	x	x
